# Test results published in PubChem BioAssay (NCI).
# This is part of a sample that, as a whole, favours compounds with a hit. Of some 83,000 tested, about 20% had one in any assay.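 Values shown are percent growth following 48 h exposure of cells in 96-well plates to a single concentration of compound; below 10 was considered active.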 The source made the active and inactive calls.
# Test system: CCRF-CEM leukemia
# Assay: NCI-60 one-dose screen, 48 h (100 = growth as untreated, 0 = no growth, -100 = all killed)
# Settings: 10 µM
row,SMILES,growth
1,N#Cc1c(NC(=O)c2ccc(C(O)(C(F)(F)F)C(F)(F)F)cc2)sc2c1CCC(=O)C2,1.92% (active)
2,Cn1cc(-c2cc(N)n3nc(-c4c[nH]c5ccc(Br)cc45)cc3n2)c2cc(Br)cnc21,-32.1% (active)
3,COc1cc2c(cc1OC)CN(CCCCOc1cc(O)c3c(=O)cc(-c4ccccc4)oc3c1)CC2,32.2% (inactive)
4,N#Cc1c(NC(=O)c2ccc(C(F)(F)F)cc2C(F)(F)F)sc2c1CCC(=O)C2,-30% (active)
5,O=C1Nc2ccc(Cl)cc2/C1=C/c1cccc(OCc2ccccc2)c1,-21.5% (active)
6,O=c1cc(-c2ccccc2)oc2cc(OCCCCNCc3ccccc3)cc(O)c12,2.88% (active)
7,CC1=N/C(=C\c2ccc(N(C)C)cc2)C(=O)N1CCc1ccc(S(N)(=O)=O)cc1,88.4% (inactive)
8,CC(=O)OC[C@@]1(C)C2CC[C@]3(C)C(CC=C4C5CC(C)(C)CC[C@]5(C(=O)Nc5ccccc5)CC[C@]43C)[C@@]2(C)C[C@@H](OC(C)=O)[C@@H]1OC(C)=O (stereo partly specified),29.7% (inactive)
9,Cc1ccc(-c2cc(-c3cc4ccccc4nc3Cl)[nH]c(=S)n2)cc1,33.2% (inactive)
10,COc1ccc(C(=O)Nc2sc3c(c2C#N)CCC(=O)C3)cc1C(F)(F)F,5.05% (active)
11,Cc1cc(C)cc(Oc2cccc(-c3c(C)nnn3C3CCN(CCN(C)C)CC3)n2)c1,16.7% (inactive)
12,Nc1nnc(-c2c[nH]c3ccc(F)cc23)c(-c2c[nH]c3ncccc23)n1,61.6% (inactive)
13,Nc1nc(-c2ccccc2)cc(-c2cc3ccccc3nc2Cl)n1,1.2% (active)
14,Cc1cc(C(F)(F)F)ccc1C(=O)Nc1sc2c(c1C#N)CCC(=O)C2,6.32% (active)
15,O=C(CSc1nnc(-c2ccc3nc(-c4ccccc4)[nH]c3c2)o1)Nc1ccc(Br)cc1,39.4% (inactive)
16,COc1ccc2nc(Cl)c(-c3cc(-c4ccccc4)nc(N)n3)cc2c1,-4.77% (active)
17,O=C(CNc1nc(-c2ccccc2)cs1)Nc1ccc(Cl)cc1[N+](=O)[O-],11.1% (inactive)

row,SMILES,growth
1,C/C(=C\CSc1ccccc1C(=O)O)CCCC(C)CCCC(C)CCCC(C)C (stereo unspecified),29.8% (inactive)
2,COc1ccc2[nH]c(=O)c(CSc3cccc(N)c3)cc2c1,47.2% (inactive)
3,Cn1cc(-c2cc(N)n3nc(-c4c[nH]c5ccc(Br)cc45)cc3n2)c2cccnc21,-19.1% (active)
4,N#Cc1c(NC(=O)c2ccc(C(F)(F)F)c(Cl)c2)sc2c1CCC(=O)C2,5.53% (active)
5,COc1ccc(OC)c(/C=N/NC(=O)c2ccc3nc(-c4ccc(Cl)cc4)[nH]c3c2)c1,43.9% (inactive)
6,CC(=O)NNc1ccc2nnc(-c3ccc(Br)cc3)n2n1,40.1% (inactive)
7,COc1cc(OC(F)(F)F)ccc1C(=O)Nc1sc2c(c1C#N)CCC(=O)C2,18.3% (inactive)
8,Cc1nc2c(cnn2-c2ccccc2)c(=O)n1-c1ccc(NC(=O)c2ccc(F)cc2)cc1,34.8% (inactive)
9,COc1cccc(/C=N/NC(=O)c2ccc3nc(-c4ccc(Cl)cc4)[nH]c3c2)c1O,-40.6% (active)
10,Cc1cccc2cc(-c3cc(-c4ccccc4)nc(=S)[nH]3)c(Cl)nc12,66.2% (inactive)
11,OCc1[nH]nc2cc(Nc3ncc4ccc(Br)c(OC5CCC(O)CC5)c4n3)ccc12 (stereo unspecified),0.234% (active)
12,COc1cccc(/C=C2\N=C(C)N(CCc3ccc(S(N)(=O)=O)cc3)C2=O)c1,96.4% (inactive)
13,N#Cc1c(NC(=O)c2cccc(C(F)(F)F)c2)sc2c1CCC(O)=C2,21.9% (inactive)
14,COc1cc(/C=N/NC(=O)c2ccc3nc(-c4ccc(Cl)cc4)[nH]c3c2)cc(OC)c1OC,-4.37% (active)
15,N#Cc1c(NC(=O)c2ccc(C(F)(F)F)cc2)sc2c1CCC(O)=C2,6.68% (active)
16,O=C1Nc2ccc(F)cc2/C1=C/c1cccc(OCc2ccccc2)c1,-4.49% (active)

# Test system: MOLT-4 leukemia
# Assay: as above
# Settings: 10 µM
row,SMILES,growth
1,N#Cc1c(NC(=O)c2ccc(C(O)(C(F)(F)F)C(F)(F)F)cc2)sc2c1CCC(=O)C2,-40.9% (active)
2,Cn1cc(-c2cc(N)n3nc(-c4c[nH]c5ccc(Br)cc45)cc3n2)c2cc(Br)cnc21,-28.6% (active)
3,COc1cc2c(cc1OC)CN(CCCCOc1cc(O)c3c(=O)cc(-c4ccccc4)oc3c1)CC2,20.2% (inactive)
4,N#Cc1c(NC(=O)c2ccc(C(F)(F)F)cc2C(F)(F)F)sc2c1CCC(=O)C2,-16% (active)
5,O=C1Nc2ccc(Cl)cc2/C1=C/c1cccc(OCc2ccccc2)c1,-20.6% (active)
6,O=c1cc(-c2ccccc2)oc2cc(OCCCCNCc3ccccc3)cc(O)c12,-0.919% (active)
7,CC1=N/C(=C\c2ccc(N(C)C)cc2)C(=O)N1CCc1ccc(S(N)(=O)=O)cc1,93.6% (inactive)
8,CC(=O)OC[C@@]1(C)C2CC[C@]3(C)C(CC=C4C5CC(C)(C)CC[C@]5(C(=O)Nc5ccccc5)CC[C@]43C)[C@@]2(C)C[C@@H](OC(C)=O)[C@@H]1OC(C)=O (stereo partly specified),24.4% (inactive)
9,Cc1ccc(-c2cc(-c3cc4ccccc4nc3Cl)[nH]c(=S)n2)cc1,17.5% (inactive)
10,O=c1cc(-c2ccccc2)oc2cc(OCCCNCc3ccccc3)cc(O)c12,-13% (active)
11,COc1ccc(C(=O)Nc2sc3c(c2C#N)CCC(=O)C3)cc1C(F)(F)F,3.42% (active)
12,Cc1cc(C)cc(Oc2cccc(-c3c(C)nnn3C3CCN(CCN(C)C)CC3)n2)c1,30.8% (inactive)
13,Nc1nnc(-c2c[nH]c3ccc(F)cc23)c(-c2c[nH]c3ncccc23)n1,48.8% (inactive)
14,O=C1Nc2cc(Cl)ccc2/C1=C/c1cccc(OCc2ccc(Br)cc2F)c1,0.0252% (active)
15,Nc1nc(-c2ccccc2)cc(-c2cc3ccccc3nc2Cl)n1,59.2% (inactive)
16,Cc1cc(C(F)(F)F)ccc1C(=O)Nc1sc2c(c1C#N)CCC(=O)C2,2.54% (active)
17,O=C(CSc1nnc(-c2ccc3nc(-c4ccccc4)[nH]c3c2)o1)Nc1ccc(Br)cc1,16.8% (inactive)
18,COc1ccc2nc(Cl)c(-c3cc(-c4ccccc4)nc(N)n3)cc2c1,-18.1% (active)
19,O=C(CNc1nc(-c2ccccc2)cs1)Nc1ccc(Cl)cc1[N+](=O)[O-],3.2% (active)

row,SMILES,growth
1,C/C(=C\CSc1ccccc1C(=O)O)CCCC(C)CCCC(C)CCCC(C)C (stereo unspecified),16.3% (inactive)
2,COc1ccc2[nH]c(=O)c(CSc3cccc(N)c3)cc2c1,41.2% (inactive)
3,Cn1cc(-c2cc(N)n3nc(-c4c[nH]c5ccc(Br)cc45)cc3n2)c2cccnc21,-23.8% (active)
4,N#Cc1c(NC(=O)c2ccc(C(F)(F)F)c(Cl)c2)sc2c1CCC(=O)C2,-6.19% (active)
5,COc1ccc(OC)c(/C=N/NC(=O)c2ccc3nc(-c4ccc(Cl)cc4)[nH]c3c2)c1,41.1% (inactive)
6,CC(=O)NNc1ccc2nnc(-c3ccc(Br)cc3)n2n1,92.3% (inactive)
7,COc1cc(OC(F)(F)F)ccc1C(=O)Nc1sc2c(c1C#N)CCC(=O)C2,90.8% (inactive)
8,Cc1nc2c(cnn2-c2ccccc2)c(=O)n1-c1ccc(NC(=O)c2ccc(F)cc2)cc1,5.38% (active)
9,COc1cccc(/C=N/NC(=O)c2ccc3nc(-c4ccc(Cl)cc4)[nH]c3c2)c1O,-50.4% (active)
10,Cc1cccc2cc(-c3cc(-c4ccccc4)nc(=S)[nH]3)c(Cl)nc12,43.6% (inactive)
11,Cc1cc2nc3c4ccccc4n(CCO)c3nc2cc1C,78.4% (inactive)
12,OCc1[nH]nc2cc(Nc3ncc4ccc(Br)c(OC5CCC(O)CC5)c4n3)ccc12 (stereo unspecified),1.17% (active)
13,COc1cccc(/C=C2\N=C(C)N(CCc3ccc(S(N)(=O)=O)cc3)C2=O)c1,97.8% (inactive)
14,C=C1CCC2C3(C)COC(c4cc(F)cc(F)c4)OC3CCC2(C)C1C/C=C1/C(=O)OCC1O (stereo unspecified),8.72% (active)
15,CN(C(=O)c1ccc(C(F)(F)F)cc1C(F)(F)F)c1sc2c(c1C#N)CCC(=O)C2,36.4% (inactive)
16,N#Cc1c(NC(=O)c2cccc(C(F)(F)F)c2)sc2c1CCC(O)=C2,25.9% (inactive)
17,COc1cc(/C=N/NC(=O)c2ccc3nc(-c4ccc(Cl)cc4)[nH]c3c2)cc(OC)c1OC,3.96% (active)
18,N#Cc1c(NC(=O)c2ccc(C(F)(F)F)cc2)sc2c1CCC(O)=C2,13.8% (inactive)
19,O=C1Nc2ccc(F)cc2/C1=C/c1cccc(OCc2ccccc2)c1,1.81% (active)
